KCNQ2 pot – potentiators of rat KCNQ2 potassium channel. O88943. B-score at 10 µM. CHO-K1 KCNQ2, FluxOR thallium flux fluorescence; stronger effect = higher value. 0.54% of 310,000 active;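 active means fluorescence ratio B-score at least 3 SD of library B-scores, with initial fluorescence B-score within 3 of them, cut at about 5.3 in these data; same plate scores as AID 2156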;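 further: B-score of peak minus minimum over baseline fluorescence ratio after K+ and Tl+ stimulus; positive B-score means potentiation of KCNQ2 with more thallium influx and brighter signal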
Target sequence (O88943 whole entry, looked up): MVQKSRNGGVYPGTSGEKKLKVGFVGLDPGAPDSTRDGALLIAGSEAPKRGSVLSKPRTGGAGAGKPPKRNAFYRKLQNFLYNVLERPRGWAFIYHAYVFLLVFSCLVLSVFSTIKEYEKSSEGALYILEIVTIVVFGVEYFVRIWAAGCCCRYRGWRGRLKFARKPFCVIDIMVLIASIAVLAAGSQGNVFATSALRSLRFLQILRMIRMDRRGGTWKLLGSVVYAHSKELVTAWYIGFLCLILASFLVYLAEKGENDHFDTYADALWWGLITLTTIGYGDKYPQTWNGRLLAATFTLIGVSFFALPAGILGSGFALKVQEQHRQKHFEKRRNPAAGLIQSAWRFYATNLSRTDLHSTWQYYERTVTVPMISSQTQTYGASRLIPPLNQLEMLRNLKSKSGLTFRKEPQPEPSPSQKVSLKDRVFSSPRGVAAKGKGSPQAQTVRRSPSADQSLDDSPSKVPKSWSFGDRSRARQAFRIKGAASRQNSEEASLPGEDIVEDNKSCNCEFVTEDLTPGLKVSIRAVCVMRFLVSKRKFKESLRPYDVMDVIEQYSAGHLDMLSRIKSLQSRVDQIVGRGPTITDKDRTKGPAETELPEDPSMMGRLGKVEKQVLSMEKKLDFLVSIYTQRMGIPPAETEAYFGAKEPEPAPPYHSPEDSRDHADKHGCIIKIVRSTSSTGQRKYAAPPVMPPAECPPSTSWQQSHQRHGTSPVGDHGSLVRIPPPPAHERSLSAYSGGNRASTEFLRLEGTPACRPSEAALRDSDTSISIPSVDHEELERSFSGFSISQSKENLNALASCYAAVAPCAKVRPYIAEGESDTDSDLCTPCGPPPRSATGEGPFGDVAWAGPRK
KCNQ2 block – blocks the rat KCNQ2 potassium channel | O88943 | CHO-K1 KCNQ2, FluxOR thallium flux, 20 min; stronger effect = lower value | B-score at 10 µM | 1.1% of 310,000 active | AID 2156;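 active means fluorescence ratio B-score at most minus 3 library SDs, with starting brightness B-score within 2 library SDs, cut at about -5.5 in these data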
Starred values were filed as active, the others as inactive. Only some compounds are listed: those with a hit (about 1.6% of all), similar ones and a draw of the others.

What do the screens show for `Cc1ccc(NC(=S)N2CCC(NC(=O)c3ccc(C)cc3)CC2)cc1`?
KCNQ2 block: inactive

How did Cc1cc(C(C)(C)C)oc1C(=O)N(CC(=O)NC1CCCC1)c1c(C)cccc1C do in these assays?
KCNQ2 pot: -7; KCNQ2 block: -7*

How did Cc1ccc(CN2CCSc3ccc(C(=O)NC4CCCC4)cc32)cc1 do in these assays?
KCNQ2 block: inactive

Results for Cc1ccc(Cl)cc1NC(=O)COC(=O)CC1CC2CCC1C2 (configuration not stated) ?
KCNQ2 block: inactive

What do the screens show for `Clc1ccc(CSc2ccc(-c3ccccn3)nn2)cc1`?
KCNQ2 block: inactive

Results for Cc1ccc(-n2c(SCC(N)=O)nc3c(c2=O)C2(CCCC2)Cc2ccccc2-3)cc1 ?
KCNQ2 pot: -5.6; KCNQ2 block: -5.6*

Results for N#Cc1nc(COc2ccccc2)oc1N1CCN(Cc2ccccc2)CC1 ?
KCNQ2 pot: -6.4; KCNQ2 block: -6.4*

What do the screens show for `COc1cc([N+](=O)[O-])ccc1NC(=O)CSc1nccn1C`?
KCNQ2 pot: 0.71; KCNQ2 block: inactive

What do the screens show for `c1ccc(CC2CCN(C3=Nc4cccc5cccc3c45)CC2)cc1`?
KCNQ2 pot: -6; KCNQ2 block: -6*

How did CCC(C)NC(=O)COc1ccc(OCc2ccccc2)cc1 (configuration not stated) do in these assays?
KCNQ2 pot: 0.14; KCNQ2 block: inactive

Results for CCC(C)[C@H](NC(=O)C1CC(=O)N(c2ccc(OC)cc2)C1)C(=O)N1CCCCC1 (some centres not stated) ?
KCNQ2 block: inactive

Results for Cc1ccc(Cl)cc1NC(=O)N(C)CCO ?
KCNQ2 block: inactive

Results for Cc1c(C(=O)NN2CCCCC2)nn(-c2ccc(Cl)cc2Cl)c1-c1ccc(I)cc1 ?
KCNQ2 pot: -9.9; KCNQ2 block: -9.9*

How did CCOc1cc(C2Nc3ccccc3NC3=C2C(=O)CC(C)(C)C3)ccc1O (configuration not stated) do in these assays?
KCNQ2 block: inactive

How did Cc1cc(NCc2ccccc2)nc2ccccc12 do in these assays?
KCNQ2 pot: 2; KCNQ2 block: inactive

How did CC1=CC(C)(C)n2c(O)c(N=N)c3c(C)c(C)cc1c32 do in these assays?
KCNQ2 pot: -6.6; KCNQ2 block: -6.6*

Results for COc1ccccc1N1CCN(C(=O)c2oc3ccc(F)cc3c2C)CC1 ?
KCNQ2 pot: -6.5; KCNQ2 block: -6.5*

What do the screens show for `CC(C)=CCCC1(C)C=Cc2c(c(C)cc3c2[nH]c2cc(O)ccc23)O1` (configuration not stated)?
KCNQ2 pot: 3.7; KCNQ2 block: inactive

What do the screens show for `CCN(C(=O)CSc1nnc(COc2cccc(C)c2)o1)c1nc(C)cs1`?
KCNQ2 pot: 0.5; KCNQ2 block: inactive

How did CCN(CC)S(=O)(=O)c1cccc(C(=O)OCC(=O)NCc2ccccc2OC)c1 do in these assays?
KCNQ2 pot: -6.5; KCNQ2 block: -6.5*

How did Cc1ccccc1C(=O)NNC(=S)NC(=O)c1ccccc1 do in these assays?
KCNQ2 pot: 5.3*; KCNQ2 block: inactive

What do the screens show for `CS(=O)(=O)N(CC(=O)NCCSCc1ccccc1Cl)c1ccc(F)cc1`?
KCNQ2 block: inactive

What do the screens show for `CC(=O)N(C1=C(Cl)C(=O)c2ccccc2C1=O)C1CCCCC1`?
KCNQ2 pot: -5.7; KCNQ2 block: -5.7*

What do the screens show for `Cc1cc(OCC(O)CNC(C)(C)C)ccc1Cl` (configuration not stated)?
KCNQ2 pot: 1.4; KCNQ2 block: inactive

What do the screens show for `COc1ccccc1C(=O)Nc1ccnn1C1CCN(Cc2cnc(N(C)C)s2)CC1`?
KCNQ2 block: inactive

What do the screens show for `COc1ccc(-n2cc(-c3ccccc3)c3c(NN4CCOCC4)ncnc32)cc1`?
KCNQ2 pot: -5.6; KCNQ2 block: -5.6*

Results for COc1ccc(C(=O)NNC(=O)Cc2ccc([N+](=O)[O-])cc2)cc1 ?
KCNQ2 pot: 0.47; KCNQ2 block: inactive

Results for Cc1cccc(N2CCN(C(=O)c3ccc(N4CCCC4=O)cc3)CC2C)c1 (configuration not stated) ?
KCNQ2 pot: 2.3; KCNQ2 block: inactive

What do the screens show for `COCCN(C(=O)c1ccccc1)c1nc(-c2ccc(OC)cc2)cs1`?
KCNQ2 block: inactive

What do the screens show for `O=C(COc1ccccc1Cl)Nc1ccccc1C(=O)N1CCCCC1`?
KCNQ2 pot: -6; KCNQ2 block: -6*

How did Cc1ccc2c(c1)N(C(=O)CCC(=O)Nc1ccccc1Br)CC(C)O2 (configuration not stated) do in these assays?
KCNQ2 block: inactive

How did COc1ccc(Br)cc1S(=O)(=O)N1CCOCC1 do in these assays?
KCNQ2 pot: 2; KCNQ2 block: inactive

What do the screens show for `CCC1CN(S(=O)(=O)c2cc(-c3cc(C)no3)ccc2OC)c2cc(C)ccc2O1` (configuration not stated)?
KCNQ2 block: inactive

Results for CC(=O)Nc1ccc(NC(=O)C(C)c2cccc(C(=O)c3ccccc3)c2)cc1 (configuration not stated) ?
KCNQ2 pot: 0.37; KCNQ2 block: inactive

Results for Cc1cccc(NC(=O)NNC(=O)c2cc3occc3[nH]2)c1C ?
KCNQ2 pot: 0.41; KCNQ2 block: inactive

How did O=c1c2ccccc2nc(SCc2cc([N+](=O)[O-])cc3c2OCOC3)n1-c1ccccc1 do in these assays?
KCNQ2 pot: -6.1; KCNQ2 block: -6.1*

What do the screens show for `COc1ccccc1C(=O)NCCCNC(=O)c1ccccn1`?
KCNQ2 block: inactive

How did CCOC(=O)c1c(N2C(=O)Nc3ccccc3N2O)n[nH]c1-c1cccc(Cl)c1 do in these assays?
KCNQ2 pot: 10*; KCNQ2 block: inactive

How did Cc1nn(C)cc1NC(=O)CC12CC3CC(CC(C3)C1)C2 do in these assays?
KCNQ2 pot: 2.1; KCNQ2 block: inactive

How did O=C(O)/C=C/C(=O)N(Cc1ccc2c(c1)OCO2)C1CC(=O)N(CCc2ccccc2)C1=O (configuration not stated) do in these assays?
KCNQ2 block: inactive

What do the screens show for `CC(C)c1ccc(COc2ccc(C(=O)N3CCOCC3)cc2)cc1`?
KCNQ2 block: inactive

Results for Brc1cccc(CNc2nc3ccccc3n2CCN2CCCCC2)c1 ?
KCNQ2 block: inactive

Results for N#C/C(=C\c1cc(Br)ccc1F)C(=O)NC1CC1 ?
KCNQ2 pot: -6.1; KCNQ2 block: -6.1*

What do the screens show for `CN1CCN(c2c(/C=N/O)c3ccccc3n2C)CC1`?
KCNQ2 pot: 1.7; KCNQ2 block: inactive

How did CCN(CC)C(=O)/C(=C\c1ccc2c(c1)OCO2)NC(=O)c1ccc(Br)cc1 do in these assays?
KCNQ2 pot: -6.5; KCNQ2 block: -6.5*

Results for CCCCn1c(=N)n(CC(O)COc2ccccc2)c2ccccc21 (configuration not stated) ?
KCNQ2 pot: 1; KCNQ2 block: inactive

Results for CC12CCC(=O)N1C(C(=O)Nc1ccc(Cl)c(Cl)c1)CS2 (configuration not stated) ?
KCNQ2 block: inactive

Results for O=c1[nH]c(Nc2ccc3c(c2)OCCO3)nnc1Cc1ccc(Cl)cc1 ?
KCNQ2 pot: 0.11; KCNQ2 block: inactive

Results for COc1ccc(CN(C)CC2CCCN(CCc3ccc(Cl)cc3)C2)cc1OC (configuration not stated) ?
KCNQ2 block: inactive
